Assay results from the supplement of paper PMC8728848.
The sample as a whole holds a higher share of the strongest signals than the screen did.

Key:
Test in all cases: glycan array binding signal (z-score within array); higher = stronger binding
Details in all cases: glycan notation: IUPAC condensed, linker removed
[1] = biological target: Fuc(a1-2)Gal(b1-4)GlcNAc(b1-3)Gal(b1-4)GlcNAc(b1-2)Man(a1-3)[Fuc(a1-2)Gal(b1-4)GlcNAc(b1-3)Gal(b1-4)GlcNAc(b1-2)Man(a1-6)]Man(b1-4)GlcNAc(b1-4)GlcNAc
How it was run: (§1)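 Negative Z-scores can be read as non-binding. The Z-score is calculated within each array and then averaged across arrays of one protein sequence at different concentrations or buffers and across linkers. Arrays, 3228 in all, were curated from the Consortium for Functional Glycomics database and kept only where the protein sequence was available.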

[2] = biological target: Fuc(a1-2)[Gal(a1-3)]Gal(b1-4)GlcNAc
How it was run: as §1

[3] = biological target: Fuc(a1-2)[Gal(a1-3)]Gal(b1-4)GlcNAc(b1-2)Man
How it was run: as §1

[4] = biological target: Fuc(a1-2)[Gal(a1-3)]Gal(b1-4)GlcNAc(b1-6)GalNAc
How it was run: as §1

[5] = biological target: Fuc(a1-2)[Gal(a1-3)]Gal(b1-4)[Fuc(a1-3)]GlcNAc(b1-3)GalNAc
How it was run: as §1

[6] = biological target: Fuc(a1-2)[GalNAc(a1-3)]Gal(b1-4)GlcNAc(b1-2)Man(a1-3)[Fuc(a1-2)[GalNAc(a1-3)]Gal(b1-4)GlcNAc(b1-2)Man(a1-6)]Man(b1-4)GlcNAc(b1-4)[Fuc(a1-6)]GlcNAc
How it was run: as §1

[7] = biological target: Fuc(a1-3)[Gal(b1-4)]GlcNAc(b1-3)Gal(b1-4)[Fuc(a1-3)]GlcNAc(b1-3)Gal(b1-4)[Fuc(a1-3)]GlcNAc
How it was run: as §1

[8] = biological target: Fuc(a1-3)[Gal(b1-4)]GlcNAc6S
How it was run: as §1

[9] = biological target: Fuc(a1-3)[Gal3S(b1-4)]GlcNAc6S
How it was run: as §1

Fuc(a1-4)GlcNAc = biological target: Fuc(a1-4)GlcNAc
How it was run: as §1

Gal(a1-3)Gal = biological target: Gal(a1-3)Gal
How it was run: as §1

Gal(b1-3)GalNAc = biological target: Gal(b1-3)GalNAc
How it was run: as §1

[10] = biological target: Gal(b1-3)GlcNAc(b1-2)Man(a1-3)[Gal(b1-3)GlcNAc(b1-2)Man(a1-6)]Man(b1-4)GlcNAc(b1-4)GlcNAc
How it was run: as §1

[11] = biological target: Gal(b1-3)GlcNAc(b1-3)Gal(b1-4)GlcNAc(b1-3)Gal(b1-4)GlcNAc(b1-2)[Gal(b1-3)GlcNAc(b1-3)Gal(b1-4)GlcNAc(b1-3)Gal(b1-4)GlcNAc(b1-6)]Man(a1-6)[Gal(b1-3)GlcNAc(b1-3)Gal(b1-4)GlcNAc(b1-3)Gal(b1-4)GlcNAc(b1-2)Man(a1-3)]Man(b1-4)GlcNAc(b1-4)[Fuc(a1-6)]GlcNAc
How it was run: as §1

[12] = biological target: Gal(b1-3)[Fuc(a1-4)]GlcNAc(b1-2)Man
How it was run: as §1

[13] = biological target: Gal(b1-3)[Fuc(a1-4)]GlcNAc(b1-3)Gal(b1-3)[Fuc(a1-4)]GlcNAc
How it was run: as §1

Gal(b1-4)Gal = biological target: Gal(b1-4)Gal
How it was run: as §1

[14] = biological target: Gal(b1-4)GlcNAc(b1-2)[Gal(b1-4)GlcNAc(b1-6)]Man(a1-6)[GlcNAc(b1-4)][Gal(b1-4)GlcNAc(b1-2)[Gal(b1-4)GlcNAc(b1-4)]Man(a1-3)]Man(b1-4)GlcNAc(b1-4)[Fuc(a1-6)]GlcNAc
How it was run: as §1

[15] = biological target: Gal(b1-4)GlcNAc(b1-3)Gal(b1-4)GlcNAc(b1-2)[Gal(b1-4)GlcNAc(b1-3)Gal(b1-4)GlcNAc(b1-6)]Man(a1-6)[Gal(b1-4)GlcNAc(b1-3)Gal(b1-4)GlcNAc(b1-2)Man(a1-3)]Man(b1-4)GlcNAc(b1-4)GlcNAc
How it was run: as §1

[16] = biological target: Gal(b1-4)GlcNAc(b1-3)Gal(b1-4)GlcNAc(b1-3)GalNAc
How it was run: as §1

[17] = biological target: Gal(b1-4)GlcNAc(b1-3)Gal(b1-4)GlcNAc(b1-3)[Gal(b1-4)GlcNAc(b1-3)Gal(b1-4)GlcNAc(b1-6)]GalNAc
How it was run: as §1

[18] = biological target: Gal(b1-4)GlcNAc(b1-3)Gal(b1-4)[Fuc(a1-3)]GlcNAc(b1-3)Gal(b1-4)[Fuc(a1-3)]GlcNAc
How it was run: as §1

[19] = biological target: Gal(b1-4)GlcNAc(b1-3)[Gal(b1-4)GlcNAc(b1-6)]Gal(b1-4)GlcNAc
How it was run: as §1

[20] = biological target: Gal(b1-4)GlcNAc(b1-3)[GlcNAc(b1-6)]Gal(b1-4)GlcNAc
How it was run: as §1

Gal3S(b1-4)Glc6S = biological target: Gal3S(b1-4)Glc6S
How it was run: as §1

[21] = biological target: GalNAc(b1-4)GlcNAc(b1-2)Man
How it was run: as §1

GalNAc(b1-4)GlcNAc6S = biological target: GalNAc(b1-4)GlcNAc6S
How it was run: as §1

GlcA(b1-3)GlcNAc = biological target: GlcA(b1-3)GlcNAc
How it was run: as §1

[22] = biological target: GlcNAc(a1-3)Gal(b1-4)GlcNAc
How it was run: as §1

[23] = biological target: GlcNAc(b1-2)[GlcNAc(b1-6)]Man(a1-6)[GlcNAc(b1-4)][GlcNAc(b1-2)Man(a1-3)]Man(b1-4)GlcNAc(b1-4)GlcNAc
How it was run: as §1

GlcNAc(b1-3)Man = biological target: GlcNAc(b1-3)Man
How it was run: as §1

Kdn(a2-3)Gal(b1-3)GlcNAc = biological target: Kdn(a2-3)Gal(b1-3)GlcNAc
How it was run: as §1

[24] = biological target: Man(a1-2)Man(a1-2)Man(a1-3)Man
How it was run: as §1

[25] = biological target: Man(a1-2)Man(a1-6)[Man(a1-3)]Man(a1-6)[Man(a1-2)Man(a1-2)Man(a1-3)]Man
How it was run: as §1

Man(a1-3)[Man(a1-6)]Man = biological target: Man(a1-3)[Man(a1-6)]Man
How it was run: as §1

[26] = biological target: Man(a1-3)[Man(a1-6)]Man(b1-4)GlcNAc(b1-4)GlcNAc
How it was run: as §1

Man(b1-4)GlcNAc = biological target: Man(b1-4)GlcNAc
How it was run: as §1

[27] = biological target: Neu5Ac(a2-3)Gal(b1-3)GalNAc6S
How it was run: as §1

[28] = biological target: Neu5Ac(a2-3)Gal(b1-3)GlcNAc
How it was run: as §1

Neu5Ac(a2-3)Gal(b1-4)Glc = biological target: Neu5Ac(a2-3)Gal(b1-4)Glc
How it was run: as §1

[29] = biological target: Neu5Ac(a2-3)Gal(b1-4)GlcNAc(b1-2)Man
How it was run: as §1

[30] = biological target: Neu5Ac(a2-3)Gal(b1-4)GlcNAc(b1-3)Gal(b1-4)GlcNAc(b1-3)[Neu5Ac(a2-3)Gal(b1-4)GlcNAc(b1-3)Gal(b1-4)GlcNAc(b1-6)]GalNAc
How it was run: as §1

[31] = biological target: Neu5Ac(a2-3)Gal(b1-4)GlcNAc(b1-6)[Gal(b1-3)]GalNAc
How it was run: as §1

[32] = biological target: Neu5Ac(a2-3)Gal(b1-4)[Fuc(a1-3)]GlcNAc(b1-2)Man
How it was run: as §1

[33] = biological target: Neu5Ac(a2-3)Gal(b1-4)[Fuc(a1-3)]GlcNAc(b1-6)[Neu5Ac(a2-3)Gal(b1-3)]GalNAc
How it was run: as §1

[34] = biological target: Neu5Ac(a2-3)GalNAc(b1-4)GlcNAc
How it was run: as §1

[35] = biological target: Neu5Ac(a2-3)[Neu5Ac(a2-6)]GalNAc
How it was run: as §1

[36] = biological target: Neu5Ac(a2-6)GlcNAc(b1-4)GlcNAc
How it was run: as §1

Neu5Ac(a2-8)Neu5Ac = biological target: Neu5Ac(a2-8)Neu5Ac
How it was run: as §1

[37] = biological target: Neu5Ac9Ac(a2-3)Gal(b1-4)GlcNAc
How it was run: as §1

[38] = biological target: Neu5Gc(a2-8)Neu5Gc(a2-3)Gal(b1-4)GlcNAc
How it was run: as §1

B1: Mermaid3 (Stilbonema majum) (protein)
chain: MGSSHHHHHHSSGLVPRGSHMAASGWLRSPQGTVVKLYRRSLSWSKADEFCKDVDGRLVVDRTADMHLFLIKNVLKEKKSRVWVGLRRTASHSRTWIWSDGTRQNEGDLDANLWLRDEPNDAAGEEECALFMYSPWEKAWGLNDYLCRGGCRNYQFICEKWIR
- glycan array binding signal (z-score) [1]: 0.368
- glycan array binding signal (z-score) [2]: -0.174
- glycan array binding signal (z-score) [3]: -0.175
- glycan array binding signal (z-score) [4]: -0.383
- glycan array binding signal (z-score) [5]: -0.592
- glycan array binding signal (z-score) [6]: 0.166
- glycan array binding signal (z-score) [7]: -0.463
- glycan array binding signal (z-score) [8]: 3.67
- glycan array binding signal (z-score) [9]: -0.521
- glycan array binding signal (z-score) (Fuc(a1-4)GlcNAc): 1.39
- glycan array binding signal (z-score) (Gal(a1-3)Gal): -0.579
- glycan array binding signal (z-score) (Gal(b1-3)GalNAc): 0.892
- glycan array binding signal (z-score) [10]: -0.627
- glycan array binding signal (z-score) [11]: 5.6
- glycan array binding signal (z-score) [12]: 0.676
- glycan array binding signal (z-score) [13]: -0.634
- glycan array binding signal (z-score) (Gal(b1-4)Gal): 6.72
- glycan array binding signal (z-score) [14]: -0.562
- glycan array binding signal (z-score) [15]: 3.51
- glycan array binding signal (z-score) [16]: -0.185
- glycan array binding signal (z-score) [17]: -0.118
- glycan array binding signal (z-score) [18]: -0.554
- glycan array binding signal (z-score) [19]: -0.074
- glycan array binding signal (z-score) [20]: 4.93
- glycan array binding signal (z-score) (Gal3S(b1-4)Glc6S): -0.077
- glycan array binding signal (z-score) [21]: -0.708
- glycan array binding signal (z-score) (GalNAc(b1-4)GlcNAc6S): 3.6
- glycan array binding signal (z-score) (GlcA(b1-3)GlcNAc): 1.68
- glycan array binding signal (z-score) [22]: 1.05
- glycan array binding signal (z-score) [23]: -0.397
- glycan array binding signal (z-score) (GlcNAc(b1-3)Man): 5.11
- glycan array binding signal (z-score) (Kdn(a2-3)Gal(b1-3)GlcNAc): -0.708
- glycan array binding signal (z-score) [24]: -0.704
- glycan array binding signal (z-score) [25]: -0.681
- glycan array binding signal (z-score) (Man(a1-3)[Man(a1-6)]Man): 0.678
- glycan array binding signal (z-score) [26]: -0.62
- glycan array binding signal (z-score) (Man(b1-4)GlcNAc): 4.76
- glycan array binding signal (z-score) [27]: -0.112
- glycan array binding signal (z-score) [28]: -0.277
- glycan array binding signal (z-score) (Neu5Ac(a2-3)Gal(b1-4)Glc): 0.506
- glycan array binding signal (z-score) [29]: 4.26
- glycan array binding signal (z-score) [30]: -0.289
- glycan array binding signal (z-score) [31]: 4.77
- glycan array binding signal (z-score) [32]: -0.553
- glycan array binding signal (z-score) [33]: -0.153
- glycan array binding signal (z-score) [34]: 0.426
- glycan array binding signal (z-score) [35]: 4.44
- glycan array binding signal (z-score) [36]: -0.709
- glycan array binding signal (z-score) (Neu5Ac(a2-8)Neu5Ac): -0.57
- glycan array binding signal (z-score) [37]: -0.2
- glycan array binding signal (z-score) [38]: -0.787
